# Source: PubChem BioAssay (NCATS)
# Results filed as inconclusive are left out. A call without a number means that no potency is given here. Activity calls are given as the source filed them. Calls come from the whole dose curve; as a rule, active = well fitted curve in the direction sought with a large enough effect; inconclusive = small, poorly fitted or top-dose-only effect, or another doubt; inactive = no such curve, though single readings can be large; an effect the other way counts as inactive or inconclusive. Residues, ends and D or L forms follow the SMILES beside them. *: point of attachment. Cbz = O=C(OCc1ccccc1)*
# Experiments:
# [1] = qHTS to identify inhibitors of the type 1 interferon - major histocompatibility complex class I in skeletal muscle: primary screen against the NCATS Mechanism Interrogation Plate v5.0 (MIPE) Libary (AID 1347411); note: nearly all actives have a fitted effect of over 65% in size; note: potency is the fitted concentration of half-maximal effect
# Procedure, shortened: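 HLA-B HiBit myoblasts, dexamethasone-free medium + 4 ng/ml IFN-b, 24 h compound, 11-pt 1:3 from 46 uM final. Readout: Nano-Glo HiBiT lytic luminescence after 10 min lysis, RT.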
# [2] = qHTS to identify inhibitors of the type 1 interferon - major histocompatibility complex class I in skeletal muscle: primary screen against the NCATS Pharmaceutical Collection (AID 1347407);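 note: luminescence of HiBiT knocked into endogenous HLA-B as interferon-induced MHC class I level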
# Procedure, shortened: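 Compounds […] were added to CRISPR-engineered HLA-B-HiBiT C25cl48 human myoblasts with 4.0 ng/ml IFN-beta. After 24 hrs at 37 C, cells were lysed and HiBiT luminescence measured.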
# [3] = target: Protein phosphatase 1D (Homo sapiens) (UniProt O15297); test: RapidFire Mass Spectrometry qHTS Assay for Modulators of WT P53-Induced Phosphatase 1 (WIP1) (AID 1347424);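 note: amount of dephosphorylated VEPPL-S-QETFS peptide product formed by WIP1; series mostly up to about 63 µM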
# Sequence of Protein phosphatase 1D (Homo sapiens) (O15297 whole entry, looked up): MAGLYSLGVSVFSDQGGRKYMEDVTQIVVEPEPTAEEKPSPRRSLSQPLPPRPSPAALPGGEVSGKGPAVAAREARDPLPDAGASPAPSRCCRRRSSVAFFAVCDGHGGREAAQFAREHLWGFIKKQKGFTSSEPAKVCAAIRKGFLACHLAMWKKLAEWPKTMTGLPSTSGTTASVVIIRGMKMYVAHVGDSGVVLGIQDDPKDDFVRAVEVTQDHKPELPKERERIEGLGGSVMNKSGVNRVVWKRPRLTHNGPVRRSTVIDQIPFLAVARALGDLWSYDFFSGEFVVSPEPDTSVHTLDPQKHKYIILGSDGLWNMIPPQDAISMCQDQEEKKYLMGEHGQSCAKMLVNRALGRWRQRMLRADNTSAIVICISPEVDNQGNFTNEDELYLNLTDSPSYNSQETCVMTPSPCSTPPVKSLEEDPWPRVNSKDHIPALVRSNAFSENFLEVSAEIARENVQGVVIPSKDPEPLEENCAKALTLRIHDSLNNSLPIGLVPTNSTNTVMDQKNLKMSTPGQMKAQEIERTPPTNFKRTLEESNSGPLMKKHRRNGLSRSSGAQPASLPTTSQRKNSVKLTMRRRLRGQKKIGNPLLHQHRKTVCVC
# Procedure, shortened: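 Mass-spectrometric measurement of dephosphorylated peptide after a 5 min room-temperature reaction of 10 nM WIP1 with 2 uM phosphopeptide, following 1 h compound preincubation in 30 mM MgCl2 buffer.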
smiles,measurement,setting,value
Nc1nc(N)c2nc(-c3cccc(O)c3)c(-c3cccc(O)c3)nc2n1,Potency,[1],inactive
CC(Cc1ccc(O)c(O)c1)(NN)C(=O)O (configuration not stated),Potency,[1],inactive
O=C(CN1C(=O)C2(CCCC2)NC[C@H]1c1cc(F)cc(F)c1)Nc1ccc2c(c1)C[C@@]1(C2)C(=O)Nc2ncccc21,Potency,[1],inactive
CC(C)C[C@@H](C=O)NC(=O)[C@H](CC(C)C)NC(=O)[C@H](CC(C)C)NC(=O)OCc1ccccc1 (Cbz-Leu-Leu-Leu-aldehyde),Potency,[1],2.08 µM (active)
NC(=O)Nc1cc(-c2ccc(CN3CCOCC3)cc2)sc1C(N)=O,Potency,[1],7.39 µM (active)
CC1(C)O[C@@H]2C[C@H]3[C@@H]4CCC5=CC(=O)C=C[C@]5(C)[C@@H]4[C@@H](O)C[C@]3(C)[C@]2(C(=O)CO)O1,outcome,[2],inactive
same,Potency,[3],inactive
Cc1cn([C@@H]2O[C@H](CO)[C@@H](O)[C@H]2F)c(=O)[nH]c1=O,outcome,[2],inactive
same,Potency,[3],inactive
CCn1c(=O)c2c(nc(C=Cc3ccc(OC)c(OC)c3)n2C)n(CC)c1=O,outcome,[2],inactive
same,Potency,[3],inactive
COc1ccc([C@@H]2CNC(=O)C2)cc1OC1CCCC1,Potency,[1],inactive
COc1cc2c(cc1OC)[C@@H]1C(=O)c3ccc4c(c3O[C@@H]1CO2)C=CC(C)(C)O4,Potency,[1],inactive
CC(=O)SCC(Cc1ccccc1)C(=O)NCC(=O)OCc1ccccc1 (configuration not stated),Potency,[1],inactive
CN(C)CCN1C(=O)c2cccc3cc(N)cc(c23)C1=O,Potency,[1],10.4 µM (active)
OC[C@@H](O)[C@@H](O)[C@H](O)[C@@H](O)CO,Potency,[1],inactive
C[C@H](CCC(=O)O)[C@H]1CCC2C3C[C@H](O)[C@@H]4C[C@H](O)CC[C@]4(C)C3CC[C@@]21C (some centres not stated),Potency,[1],inactive
